HNF4A DNA FP: change in binding of human HNF4 alpha to DNA; P41235; HNF4a-FITC DNA binding, fluorescence polarization, 1 h; actives 0.3% (n = 360,000); activity change, % at 10 µM; in the data active = activity change above about 30%, passing the limit was not always enough
TPT1 inhibitor: inhibitors of Candida albicans tRNA 2'-phosphotransferase TPT1; inhibition, % at 5 µM; actives 0.81% (n = 300,000); recombinant caTPT1, FP RNA substrate dephosphorylation; AID 1962;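 active = inhibition above the mean of all tested compounds plus 3 SD, set per screening campaign, cut at about 24% in these data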;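 note: plate controls were DMSO alone for no effect and ferristatin control at 100 nM for full effect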
IDE cell inh: cellular human IDE inhibition | P14735 | HEK cells, FAbetaB cleavage, fluorescence polarization | inhibition, % at 5.59 µM | actives 0.41% (n = 320,000) | AID 434962;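 active = percent inhibition above the average of all tested compounds plus 3 SD, set per screening campaign, cut at about 16% in these data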;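 note: IDE supplied by intact live HEK cells; FP after avidin binding of uncleaved biotin substrate so inhibition keeps polarization high; 0% = DMSO wells and 100% = 60 µM reference IDE inhibitor Ii1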
Target sequence (P14735 whole entry, looked up): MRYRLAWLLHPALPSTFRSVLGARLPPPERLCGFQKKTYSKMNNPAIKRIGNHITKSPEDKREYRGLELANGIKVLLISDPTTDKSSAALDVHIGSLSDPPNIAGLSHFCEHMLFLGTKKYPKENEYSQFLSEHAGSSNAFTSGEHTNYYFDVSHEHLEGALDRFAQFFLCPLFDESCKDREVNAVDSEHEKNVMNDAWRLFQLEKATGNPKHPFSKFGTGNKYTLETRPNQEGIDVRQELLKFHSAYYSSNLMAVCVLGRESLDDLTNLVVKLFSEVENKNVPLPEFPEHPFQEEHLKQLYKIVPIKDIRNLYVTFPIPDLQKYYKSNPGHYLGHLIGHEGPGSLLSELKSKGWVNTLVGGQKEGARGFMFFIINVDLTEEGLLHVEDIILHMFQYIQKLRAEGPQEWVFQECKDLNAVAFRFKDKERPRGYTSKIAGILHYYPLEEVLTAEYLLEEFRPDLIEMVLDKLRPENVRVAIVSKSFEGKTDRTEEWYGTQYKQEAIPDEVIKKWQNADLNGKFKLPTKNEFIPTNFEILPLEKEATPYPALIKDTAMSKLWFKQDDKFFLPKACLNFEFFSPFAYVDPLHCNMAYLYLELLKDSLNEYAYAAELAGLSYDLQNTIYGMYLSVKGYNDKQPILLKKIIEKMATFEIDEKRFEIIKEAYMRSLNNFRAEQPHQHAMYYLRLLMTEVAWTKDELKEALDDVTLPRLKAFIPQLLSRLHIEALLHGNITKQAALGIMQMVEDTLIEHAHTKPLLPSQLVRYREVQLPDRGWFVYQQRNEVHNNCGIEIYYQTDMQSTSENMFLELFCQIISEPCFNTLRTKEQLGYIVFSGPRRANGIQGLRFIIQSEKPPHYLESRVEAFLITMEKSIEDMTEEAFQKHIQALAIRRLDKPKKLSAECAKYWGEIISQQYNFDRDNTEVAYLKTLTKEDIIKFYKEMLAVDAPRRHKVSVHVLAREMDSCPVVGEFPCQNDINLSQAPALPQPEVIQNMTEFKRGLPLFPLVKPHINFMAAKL
CRFR2-BP ag: CRF-BP/CRF-R2 complex agonism; HEK293 CRF-R2/CRF-BP, calcium dye fluorescence (FLIPR); percent of saturating CRF peptide response; activation, % at 13.2 µM; actives 0.46% (n = 350,000); AID 588473;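 active = activation of at least 50%, plus an integration ratio under a set limit after plate pattern correction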;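 note: plate controls were neutral control wells without compound for no effect and CRF at EC100 for full effect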
IDE act: IDE (human) activation, cell-based; HEK cells, FAbeta-B cleavage, fluorescence polarization; 0% vehicle, 100% cell-free pure enzyme wells; activation, % at 5.96 µM; actives 0.073% (n = 340,000); AID 493087;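 active = activation above the mean of all tested compounds plus 3 SD, set per screening campaign, cut at about 17% in these data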
Active calls of the source: *. Rows were chosen to be rich in hits. Some 1.4% of all compounds tested hit in one or more screens of this group.

What do the screens show for `N#C/C(=C(/O)c1cccc(F)c1)c1nc2ccccc2s1`?
HNF4A DNA FP: 2; TPT1 inhibitor: 1; IDE cell inh: 2; CRFR2-BP ag: 51*; IDE act: 3

Results for COc1cc2c(-c3ccc(O)cc3)nc3c(c(C)nn3-c3ccccc3)c2cc1OC ?
HNF4A DNA FP: 160*; TPT1 inhibitor: -1; IDE cell inh: 0; CRFR2-BP ag: -1; IDE act: 5

How did O=C(CCc1ccccc1)NNC(=O)COc1ccccc1Cl do in these assays?
HNF4A DNA FP: 0; TPT1 inhibitor: 1; IDE cell inh: 2; CRFR2-BP ag: 0; IDE act: 2

Results for Cc1noc(C)c1C(=O)N1CCC1(C)C(=O)NS(=O)(=O)c1cccc(Cl)c1 (configuration not stated) ?
HNF4A DNA FP: -3

What do the screens show for `CCOC(=O)[C@]12CCCC=C1N(Cc1cccc3ccccc13)C(=O)[C@H](CC(=O)NCC1CCCCC1)C2`?
HNF4A DNA FP: 0

What do the screens show for `C=CCn1c(SCC(=O)Nc2cc(C)on2)nc2ccccc21`?
HNF4A DNA FP: -1; CRFR2-BP ag: 0

How did COCCOC(=O)/C(=C/c1ccc(OC(=O)c2ccccc2)cc1)C(C)=O do in these assays?
HNF4A DNA FP: 0; TPT1 inhibitor: 0; IDE cell inh: 0; CRFR2-BP ag: 57*; IDE act: -3

What do the screens show for `CCCn1c(=O)c(C(=O)NNC(=O)c2ccc(Cl)cc2Cl)c(O)c2ccccc21`?
HNF4A DNA FP: -4; TPT1 inhibitor: 0; IDE cell inh: -1; CRFR2-BP ag: 70*; IDE act: 5

Results for CC1(C)C(=O)OC(c2cccn2-c2ccc([N+](=O)[O-])cc2)C2(CCCCC2)C1=O (configuration not stated) ?
HNF4A DNA FP: 1; TPT1 inhibitor: -2; IDE cell inh: 2; CRFR2-BP ag: 263*; IDE act: -1

How did COc1cccc2c1C(=O)c1c(O)c3c(c(O)c1C2=O)C[C@](O)(C(C)=O)C[C@H]3O[C@@H]1C[C@@H](N)[C@@H](O)[C@@H](C)O1 do in these assays?
HNF4A DNA FP: -57; TPT1 inhibitor: -171; IDE cell inh: 2; CRFR2-BP ag: 64*; IDE act: 17

What do the screens show for `CC1CN(C(=O)c2ccc(NS(=O)(=O)c3ccc(C(C)(C)C)cc3)cc2)CC(C)O1` (configuration not stated)?
HNF4A DNA FP: -2; CRFR2-BP ag: 57*; IDE act: 0

How did CN1CCN(/N=C/c2nc(-c3cccc([N+](=O)[O-])c3)n3ccccc23)CC1 do in these assays?
HNF4A DNA FP: 0; TPT1 inhibitor: 0; IDE cell inh: 2; CRFR2-BP ag: 94*; IDE act: -2

How did CCOC(=O)c1cc(-c2ccccc2)sc1NC(=O)C(C)N1C(=O)NC(C)(c2ccc(Cl)cc2)C1=O (configuration not stated) do in these assays?
HNF4A DNA FP: 51*; TPT1 inhibitor: 5; IDE cell inh: 6; CRFR2-BP ag: 2; IDE act: 2

Results for CCOc1ccc(/C=C(\C#N)C(=O)Nc2cccnc2)cc1 ?
HNF4A DNA FP: 2; TPT1 inhibitor: -1; IDE cell inh: -1; CRFR2-BP ag: 1; IDE act: -6

How did COc1ccccc1C(=O)C1CCCN(Cc2cn[nH]c2C2CCCCC2)C1 (configuration not stated) do in these assays?
HNF4A DNA FP: -3; TPT1 inhibitor: 0; IDE cell inh: 4; CRFR2-BP ag: -1; IDE act: 3

Results for O=C(CN1C(=O)/C(=C\C=C\c2ccccc2)SC1=S)Nc1ccc(F)cc1 ?
HNF4A DNA FP: 17; TPT1 inhibitor: 12; IDE cell inh: -2; CRFR2-BP ag: 0; IDE act: 1

How did CCCN(CCC)S(=O)(=O)c1ccc(C(=O)OCCN2C(=O)c3cccc4c(N5CCOCC5)ccc(c34)C2=O)cc1 do in these assays?
HNF4A DNA FP: -73; TPT1 inhibitor: 14; IDE cell inh: 8; CRFR2-BP ag: 114*; IDE act: -3

What do the screens show for `CCOC(=O)C1CCN(C2=NC(=O)/C(=C/c3ccc(Cl)cc3)S2)CC1`?
HNF4A DNA FP: 0; TPT1 inhibitor: -4; IDE cell inh: -2; CRFR2-BP ag: -5; IDE act: 0

What do the screens show for `COc1ccc(-c2nnc(Nc3nc4c(OC)cccc4s3)o2)c(OC)c1`?
HNF4A DNA FP: -11; TPT1 inhibitor: -2; IDE cell inh: 13; CRFR2-BP ag: 0; IDE act: -19

How did C#CCOCCOCCOCCNc1nc(N2CCN(C(=O)[C@H](CCCCN)n3cc(CN)nn3)CC2)nc(N2CCN(C(=O)[C@H](CCCCN)n3cc(CN)nn3)CC2)n1 do in these assays?
HNF4A DNA FP: 59*; IDE cell inh: 2; CRFR2-BP ag: 1; IDE act: 1

What do the screens show for `O=C(OCCN1C(=O)c2cccc3c(N4CCOCC4)ccc(c23)C1=O)c1ccc(Cl)cc1`?
HNF4A DNA FP: -13; TPT1 inhibitor: 14; IDE cell inh: 1; CRFR2-BP ag: 366*; IDE act: -17

How did Cc1cccc(NC(=O)c2cc(-c3cc(C)cc(C)c3O)n[nH]2)c1 do in these assays?
HNF4A DNA FP: 31*; TPT1 inhibitor: -1; IDE cell inh: 2; CRFR2-BP ag: 1; IDE act: 0

Results for COC(=O)c1ccccc1N(C)S(=O)(=O)c1cc2c3c(c1)CCC(=O)N3CCC2 ?
HNF4A DNA FP: 3; TPT1 inhibitor: 0; IDE cell inh: -3; CRFR2-BP ag: 0; IDE act: 4

What do the screens show for `CCOC(=O)CSc1nc(N2CCOCC2)c2c(c1C#N)CC(C)(C)N(C)C2`?
HNF4A DNA FP: 2; TPT1 inhibitor: -32; IDE cell inh: 10; CRFR2-BP ag: 196*; IDE act: -1

Results for O=C(CCCC(=O)NN=Cc1ccc(Cl)cc1Cl)NN=Cc1ccc(Cl)cc1Cl ?
HNF4A DNA FP: -1; CRFR2-BP ag: -1; IDE act: 5

What do the screens show for `O=C1C(=NO)CCc2ccccc21`?
HNF4A DNA FP: -1; CRFR2-BP ag: -4; IDE act: -1

What do the screens show for `COc1ccc(-c2ccc3c(N)c(C(=O)NC(C)C)sc3n2)cc1OC`?
HNF4A DNA FP: 1; TPT1 inhibitor: 0; IDE cell inh: 3; CRFR2-BP ag: 7

Results for O=[N+]([O-])c1ccc(O)c(Nc2ncnc3ccc(Br)cc23)c1 ?
HNF4A DNA FP: -1; TPT1 inhibitor: -5; IDE cell inh: -2; CRFR2-BP ag: 52*; IDE act: 5

Results for O=C(NC(C(=O)N/N=C/c1ccccc1)c1n[nH]c(=O)c2ccccc12)c1ccccc1 (configuration not stated) ?
HNF4A DNA FP: -1; TPT1 inhibitor: 2; IDE cell inh: 2; CRFR2-BP ag: 98*; IDE act: 3

How did COc1ccc2c(c1)C1NC(=S)NC(C)(O2)C1C(=O)Nc1ccc(Cl)cc1 (configuration not stated) do in these assays?
HNF4A DNA FP: 0; TPT1 inhibitor: -3; IDE cell inh: 15; CRFR2-BP ag: -3; IDE act: -7

What do the screens show for `CN1/C(=C\C(=S)NC(=O)c2ccccc2Cl)C(C)(C)c2ccccc21`?
HNF4A DNA FP: 68*; TPT1 inhibitor: 14; IDE cell inh: 3; CRFR2-BP ag: 3; IDE act: 2

High-throughput results from PubChem BioAssay.
